LYPLA1 inh – blocks human lysophospholipase 1, a PME1 counter-screen; O75608; recombinant LYPLA1, FP-Rh probe fluorescence polarization; inhibition, % at 5.9 µM; 320,000 tested, 0.16% active; AID 2174;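 active means inhibition above the mean of all tested compounds plus 3 SD, set per campaign, cut at about 14% in these data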;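 further: inhibitors block serine hydrolase probe labeling of LYPLA1 so polarization falls; 0% = enzyme with DMSO and 100% = wells lacking LYPLA1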
Target sequence (O75608 whole entry, looked up): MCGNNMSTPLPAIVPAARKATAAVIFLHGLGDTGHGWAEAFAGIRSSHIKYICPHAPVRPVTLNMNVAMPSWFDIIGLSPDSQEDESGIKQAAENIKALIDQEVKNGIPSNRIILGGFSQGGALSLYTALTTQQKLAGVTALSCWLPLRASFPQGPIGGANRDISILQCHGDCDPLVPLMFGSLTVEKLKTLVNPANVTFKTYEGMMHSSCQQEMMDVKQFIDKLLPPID
ZTA DNA inh – counter-screen for EBNA-1 inhibitors: inhibitors of Epstein-Barr virus ZTA | P03206 | ZTA-DNA binding, fluorescence polarization | inhibition, % at 11 µM | 320,000 tested, 0.15% active | AID 2234; in the data active means inhibition above about 33%
EBNA-1 inh – blocks EBNA-1 binding to DNA. 300,000 tested, 0.34% active. inhibition, % at 14.8 µM. EBNA-1 DNA binding, fluorescence polarization; in the data active means inhibition above about 28%
PREPL inhibitor – human PREPL enzyme inhibition. Q4J6C6. recombinant PREPL, fluorescence polarization activity-based probe. inhibition, % at 5.96 µM. 320,000 tested, 0.68% active; in the data active means inhibition above about 43%;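 further: 0% = enzyme with DMSO and 100% = wells lacking enzyme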
LYPLA2 counter – blocks human lysophospholipase 2, a PME1 counter-screen; O95372; recombinant LYPLA2, FP-Rh probe fluorescence polarization; inhibition, % at 5.9 µM; 320,000 tested, 0.38% active; AID 2177;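 active means inhibition above the screen-wide mean plus 3 SD, limit set per campaign, cut at about 26% in these data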;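 further: 0% = LYPLA2 with DMSO and 100% = wells lacking LYPLA2 enzyme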
Target sequence (O95372 whole entry, looked up): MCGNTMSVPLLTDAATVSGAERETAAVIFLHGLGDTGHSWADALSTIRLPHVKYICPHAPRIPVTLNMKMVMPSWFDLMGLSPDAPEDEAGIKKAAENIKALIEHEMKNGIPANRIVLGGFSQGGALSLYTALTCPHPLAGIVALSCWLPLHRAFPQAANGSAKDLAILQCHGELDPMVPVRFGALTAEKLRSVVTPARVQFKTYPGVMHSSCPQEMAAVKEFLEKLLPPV
EBNA-1 inh conf – EBNA-1 (EBV) inhibition, confirmation; shares compounds with EBNA-1 inh; Recombinant EBNA-1 DBD, Cy5-DNA fluorescence polarization; inhibition, % at 14.8 µM; 830 tested, 35% active;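 active means mean inhibition across replicates above a set limit taken from the earlier primary screen, cut at about 28% in these data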;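 further: plate controls were EBNA-1 protein with DMSO for no effect and wells lacking EBNA-1 for full effect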
ZTA counter trip – blocks Epstein-Barr virus ZTA in triplicate, EBNA-1 counter-screen. shares compounds with EBNA-1 inh. Zta-ZRE DNA binding, Cy5 fluorescence polarization. inhibition, % at 11.1 µM. 830 tested, under 10 active;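 active means mean inhibition over triplicates above a set limit taken from the primary EBNA-1 screen, cut at about 37% in these data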;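 further: purified full length Zta protein with Cy5 labeled ZRE DNA probe; 0% = Zta with DMSO and 100% = wells lacking Zta protein; inhibitors lower polarization by freeing the labeled DNA probe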
Starred values were filed as active, the others as inactive. Rows were chosen to be rich in hits. Some 1.3% of all compounds tested hit in one or more screens of this group.

`Cc1cc(C)cc(NC(=O)C2CCCN(S(=O)(=O)c3c(C)noc3C)C2)c1` (stereo not drawn) gave LYPLA1 inh 7, ZTA DNA inh -5, EBNA-1 inh 44*, PREPL inhibitor 23, LYPLA2 counter 3, EBNA-1 inh conf 3 and ZTA counter trip 2.
`COc1ccc(N2CCN(C(=O)CCS(=O)(=O)c3ccc(OC)cc3)CC2)cc1` gave LYPLA1 inh 0, ZTA DNA inh -6, EBNA-1 inh 17, PREPL inhibitor 15 and LYPLA2 counter 8.
O=[N+]([O-])c1ccccc1NCCNc1ncc(C(F)(F)F)cc1Cl was read as LYPLA1 inh 4, ZTA DNA inh 25, EBNA-1 inh 62*, PREPL inhibitor 1, LYPLA2 counter 6, EBNA-1 inh conf 53* and ZTA counter trip 11.
For CC(=O)N(C)c1ccc(N=Cc2cc3c(cc2[N+](=O)[O-])OCO3)cc1 the results were LYPLA1 inh 1, ZTA DNA inh -4, EBNA-1 inh 3, PREPL inhibitor 3 and LYPLA2 counter 1.
Screening Cc1nc2sc(C(c3ccco3)N3CCN(c4ccccc4F)CC3)c(O)n2n1 (stereo not drawn) returned LYPLA1 inh -1, ZTA DNA inh -18, EBNA-1 inh 4, PREPL inhibitor 10 and LYPLA2 counter -2.
CCN1CCN(c2ccc(S(=O)(=O)N3CCOCC3)cc2NC(=O)CCC(C)C)CC1 was read as LYPLA1 inh 2, ZTA DNA inh 4, EBNA-1 inh 6, PREPL inhibitor 3 and LYPLA2 counter 0.
CSc1nsc(SCC(=O)Nc2nc3ccc(C)cc3s2)n1 was read as LYPLA1 inh -7, ZTA DNA inh 10, EBNA-1 inh 32*, PREPL inhibitor -4 and LYPLA2 counter -13.
`O=C(N/N=C1/C(=O)c2cccc3cccc1c23)c1ccc(Cl)cc1` gave LYPLA1 inh 6, ZTA DNA inh -3, EBNA-1 inh 1, PREPL inhibitor 35 and LYPLA2 counter 31*.
`COc1cc2[nH]c(=O)n(Cc3ccccc3Cl)c(=O)c2cc1OC` gave LYPLA1 inh -3, ZTA DNA inh -7, EBNA-1 inh 39*, PREPL inhibitor 8, LYPLA2 counter -2, EBNA-1 inh conf 22 and ZTA counter trip 3.
For COc1ccc(S(=O)(=O)N2CCOCC2)cc1NC(=O)c1ccccc1-c1ccc(C(F)(F)F)cc1 the results were LYPLA1 inh 4, ZTA DNA inh -1, EBNA-1 inh 32*, PREPL inhibitor 0, LYPLA2 counter -1, EBNA-1 inh conf 37* and ZTA counter trip 14.
For O=[N+]([O-])c1cccc(/C=N/Nc2nc(NCc3ccccc3)nc(N3CCOCC3)n2)c1 the results were LYPLA1 inh -3, ZTA DNA inh 11, EBNA-1 inh 49*, PREPL inhibitor 20, LYPLA2 counter -3, EBNA-1 inh conf 71* and ZTA counter trip 0.
CC(C)CNC(=S)N(Cc1ccco1)Cc1cc2cc3c(cc2[nH]c1=O)OCCO3 was read as LYPLA1 inh -1, ZTA DNA inh 7, EBNA-1 inh 61*, PREPL inhibitor -10, LYPLA2 counter -5, EBNA-1 inh conf 2 and ZTA counter trip 17.
Screening CC(CCc1ccccc1)NC(=O)CCCn1ncn2c(cc3occc32)c1=O (stereo not drawn) returned LYPLA1 inh 1, ZTA DNA inh 6, EBNA-1 inh -5, PREPL inhibitor -4 and LYPLA2 counter 2.
For Cc1csc(NC(=O)CN2C(=O)COc3ccc(Cl)cc32)n1 the results were LYPLA1 inh 2, ZTA DNA inh -14, EBNA-1 inh 4, PREPL inhibitor 7 and LYPLA2 counter 8.
`CCOC(=O)C1CCN(Cc2cc(=O)oc3cc(C)c(Cl)cc23)CC1` gave LYPLA1 inh 3, ZTA DNA inh 9, EBNA-1 inh -2, PREPL inhibitor 17 and LYPLA2 counter 1.
`C[C@@H]1O[C@@H](Oc2c(-c3ccc(O)c(O)c3)oc3cc(O)cc(O)c3c2=O)[C@H](O)[C@H](O)[C@H]1O` gave PREPL inhibitor 19.
For COc1ccc(CNC(=O)CN(Cc2ccc(OC)cc2)C(=O)CCC(=O)Nc2nccs2)cc1 the results were LYPLA1 inh -1, ZTA DNA inh 5, EBNA-1 inh -9, PREPL inhibitor 2 and LYPLA2 counter 0.

Source: PubChem
